# From PubChem BioAssay
# “And” between values parts separate entries of the source, which are not always exact repeats. Identical values can stand only once.
# Assay: growth inhibition, single agent and combos, cell-based, chromothripsis tumors, cisplatin or BGB combos (AID 1671450);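 also: cells exposed to compound for four days; 0% = vehicle DMSO and 100% = cell killing by high DMSO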
# Details: HDN33 neuroblastoma cells, cisplatin combo, at 5 µM, stronger effect = higher value
row,SMILES,inhibition
1,Cc1c(N)nc(C(CC(N)=O)NCC(N)C(N)=O)nc1C(=O)NC(C(=O)NC(C)C(O)C(C)C(=O)NC(C(=O)NCCc1nc(-c2nc(C(=O)NCCC[S+](C)C)cs2)cs1)C(C)O)C(O[C@@H]1O[C@@H](CO)[C@@H](O)[C@H](O)[C@@H]1O[C@H]1O[C@H](CO)[C@@H](O)[C@H](OC(N)=O)[C@@H]1O)c1cnc[nH]1 (stereo not given in full),90% and 97.3%
2,O=c1[nH]c(=O)n(C2OC(CO)C(O)C2O)cc1F (stereo not given),97.9%
3,O=P(O)(NCCCl)NCCCl,-23.7%
4,CC1(C)C(C(=O)Nc2ccc(S(=O)(=O)c3ccc(NC(=O)C4C(C)(C)C4(C)C)cc3)cc2)C1(C)C,-66.6%
5,CCC1(O)C(=O)OCc2c1cc1n(c2=O)Cc2cc3ccccc3nc2-1 (stereo not given),89.8% and 99.4%
6,NC(Cc1ccc(N(CCCl)CCCl)cc1)C(=O)O (stereo not given),18.9%
7,COc1cc([C@@H]2c3cc4c(cc3[C@H](O)[C@H]3COC(=O)[C@H]23)OCO4)cc(OC)c1O,60.1% and 62.6%
8,COc1cc(C2c3cc4c(cc3C(O)C3COC(=O)C23)OCO4)cc(OC)c1OC (stereo not given),70.5%

# Same assay, conditions: HDN33 neuroblastoma cells, measured here: with BGB IC20 combination, at 0.5 µM, stronger effect = higher value
row,SMILES,inhibition
1,Cc1c(N)nc(C(CC(N)=O)NCC(N)C(N)=O)nc1C(=O)NC(C(=O)NC(C)C(O)C(C)C(=O)NC(C(=O)NCCc1nc(-c2nc(C(=O)NCCC[S+](C)C)cs2)cs1)C(C)O)C(O[C@@H]1O[C@@H](CO)[C@@H](O)[C@H](O)[C@@H]1O[C@H]1O[C@H](CO)[C@@H](O)[C@H](OC(N)=O)[C@@H]1O)c1cnc[nH]1 (stereo not given in full),57.4% and 65.6%
2,O=c1[nH]c(=O)n(C2OC(CO)C(O)C2O)cc1F (stereo not given),69.4%
3,O=P(O)(NCCCl)NCCCl,-28%
4,CC1(C)C(C(=O)Nc2ccc(S(=O)(=O)c3ccc(NC(=O)C4C(C)(C)C4(C)C)cc3)cc2)C1(C)C,-56.4%
5,CCC1(O)C(=O)OCc2c1cc1n(c2=O)Cc2cc3ccccc3nc2-1 (stereo not given),83.3% and 91.4%
6,NC(Cc1ccc(N(CCCl)CCCl)cc1)C(=O)O (stereo not given),-14.2%
7,COc1cc([C@@H]2c3cc4c(cc3[C@H](O)[C@H]3COC(=O)[C@H]23)OCO4)cc(OC)c1O,66.9% and 60.4%
8,COc1cc(C2c3cc4c(cc3C(O)C3COC(=O)C23)OCO4)cc(OC)c1OC (stereo not given),69.9%

# Same assay, conditions: HDN33 neuroblastoma cells, measured here: with cisplatin IC20 combination, at 0.5 µM, stronger effect = higher value
row,SMILES,inhibition
1,Cc1c(N)nc(C(CC(N)=O)NCC(N)C(N)=O)nc1C(=O)NC(C(=O)NC(C)C(O)C(C)C(=O)NC(C(=O)NCCc1nc(-c2nc(C(=O)NCCC[S+](C)C)cs2)cs1)C(C)O)C(O[C@@H]1O[C@@H](CO)[C@@H](O)[C@H](O)[C@@H]1O[C@H]1O[C@H](CO)[C@@H](O)[C@H](OC(N)=O)[C@@H]1O)c1cnc[nH]1 (stereo not given in full),46.8% and 53.3%
2,O=c1[nH]c(=O)n(C2OC(CO)C(O)C2O)cc1F (stereo not given),68.6%
3,O=P(O)(NCCCl)NCCCl,-30.2%
4,CC1(C)C(C(=O)Nc2ccc(S(=O)(=O)c3ccc(NC(=O)C4C(C)(C)C4(C)C)cc3)cc2)C1(C)C,-51.1%
5,CCC1(O)C(=O)OCc2c1cc1n(c2=O)Cc2cc3ccccc3nc2-1 (stereo not given),71% and 86.5%
6,NC(Cc1ccc(N(CCCl)CCCl)cc1)C(=O)O (stereo not given),-16.2%
7,COc1cc([C@@H]2c3cc4c(cc3[C@H](O)[C@H]3COC(=O)[C@H]23)OCO4)cc(OC)c1O,69% and 58.6%
8,COc1cc(C2c3cc4c(cc3C(O)C3COC(=O)C23)OCO4)cc(OC)c1OC (stereo not given),66.6%

# Same assay, conditions: HDN33 neuroblastoma cells, single agent, at 5 µM, stronger effect = higher value
row,SMILES,inhibition
1,Cc1c(N)nc(C(CC(N)=O)NCC(N)C(N)=O)nc1C(=O)NC(C(=O)NC(C)C(O)C(C)C(=O)NC(C(=O)NCCc1nc(-c2nc(C(=O)NCCC[S+](C)C)cs2)cs1)C(C)O)C(O[C@@H]1O[C@@H](CO)[C@@H](O)[C@H](O)[C@@H]1O[C@H]1O[C@H](CO)[C@@H](O)[C@H](OC(N)=O)[C@@H]1O)c1cnc[nH]1 (stereo not given in full),95% and 97.6%
2,O=c1[nH]c(=O)n(C2OC(CO)C(O)C2O)cc1F (stereo not given),98.1%
3,O=P(O)(NCCCl)NCCCl,-43.4%
4,CC1(C)C(C(=O)Nc2ccc(S(=O)(=O)c3ccc(NC(=O)C4C(C)(C)C4(C)C)cc3)cc2)C1(C)C,-24.6%
5,CCC1(O)C(=O)OCc2c1cc1n(c2=O)Cc2cc3ccccc3nc2-1 (stereo not given),93% and 99%
6,NC(Cc1ccc(N(CCCl)CCCl)cc1)C(=O)O (stereo not given),3.9%
7,COc1cc([C@@H]2c3cc4c(cc3[C@H](O)[C@H]3COC(=O)[C@H]23)OCO4)cc(OC)c1O,77.6% and 81.6%
8,COc1cc(C2c3cc4c(cc3C(O)C3COC(=O)C23)OCO4)cc(OC)c1OC (stereo not given),91.8%

# Assay: growth inhibition, single agents and combos, ICB984, cell-based, cisplatin or BGB combos, synergistic combos for chromothripsis tumors (AID 1671451);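 also: cells exposed for 96 hours before readout; 0% = vehicle DMSO and 100% = killing by high DMSO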
# Details: ICB984 medulloblastoma cells, drug combinations, BGB IC20 combo, at 0.005 µM, stronger effect = higher value
row,SMILES,inhibition
1,Cc1c(N)nc(C(CC(N)=O)NCC(N)C(N)=O)nc1C(=O)NC(C(=O)NC(C)C(O)C(C)C(=O)NC(C(=O)NCCc1nc(-c2nc(C(=O)NCCC[S+](C)C)cs2)cs1)C(C)O)C(O[C@@H]1O[C@@H](CO)[C@@H](O)[C@H](O)[C@@H]1O[C@H]1O[C@H](CO)[C@@H](O)[C@H](OC(N)=O)[C@@H]1O)c1cnc[nH]1 (stereo not given in full),15.2% and 12.8%
2,O=c1[nH]c(=O)n(C2OC(CO)C(O)C2O)cc1F (stereo not given),26.6%
3,O=P(O)(NCCCl)NCCCl,-17.4%
4,CC1(C)C(C(=O)Nc2ccc(S(=O)(=O)c3ccc(NC(=O)C4C(C)(C)C4(C)C)cc3)cc2)C1(C)C,-19.6%
5,CCC1(O)C(=O)OCc2c1cc1n(c2=O)Cc2cc3ccccc3nc2-1 (stereo not given),-14.4% and -0.816%
6,NC(Cc1ccc(N(CCCl)CCCl)cc1)C(=O)O (stereo not given),-15.2%
7,COc1cc([C@@H]2c3cc4c(cc3[C@H](O)[C@H]3COC(=O)[C@H]23)OCO4)cc(OC)c1O,12.7% and -7.66%
8,COc1cc(C2c3cc4c(cc3C(O)C3COC(=O)C23)OCO4)cc(OC)c1OC (stereo not given),44.2%
